Source: PubChem BioAssay
RORgamma inh: inhibitors of mouse ROR gamma transcriptional activity; Potency, µM (titrated, usually from 53.6 µM), most hits filed as inhibitors; 5.4% of 310,000 active; Drosophila S2 Gal4-RORgamma UAS-luciferase reporter, 20 h; P51450; note: nearly all actives have a fitted effect of over 60% in size
Target sequence (P51450 whole entry, looked up, the tested form may be a part): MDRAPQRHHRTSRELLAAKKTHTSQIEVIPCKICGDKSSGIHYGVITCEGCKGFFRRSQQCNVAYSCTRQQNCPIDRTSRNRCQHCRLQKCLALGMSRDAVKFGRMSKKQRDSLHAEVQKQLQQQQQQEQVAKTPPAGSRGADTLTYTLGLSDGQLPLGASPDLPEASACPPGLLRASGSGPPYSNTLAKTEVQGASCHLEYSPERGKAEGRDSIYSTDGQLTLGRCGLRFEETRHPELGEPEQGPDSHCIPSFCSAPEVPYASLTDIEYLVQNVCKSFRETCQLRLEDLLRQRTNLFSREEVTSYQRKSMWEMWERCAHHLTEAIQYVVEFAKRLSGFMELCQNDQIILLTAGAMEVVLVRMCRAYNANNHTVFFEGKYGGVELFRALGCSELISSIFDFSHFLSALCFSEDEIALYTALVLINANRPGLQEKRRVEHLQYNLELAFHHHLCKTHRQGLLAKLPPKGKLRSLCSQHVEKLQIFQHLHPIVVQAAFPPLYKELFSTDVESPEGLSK
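Using a luciferase readout, inhibitors were identified by reduced reporter activity in Drosophila cells coexpressing a copper-inducible Gal4–ROR gamma fusion and UAS-driven Photinus luciferase, incubated 20 hr after 700 uM copper sulfate.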
Gal4-VP16 FLuc: counter-screen for ROR gamma inhibitors: Gal4-VP16 reporter; Drosophila S2 Gal4-VP16 UAS-luciferase, luminescence, 20 h; Potency, µM (doses to about 53.6 µM), usual class: inhibitors; 3.5% of 310,000 active; AID 2546;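 note: Gal4-VP16 expression switched on by copper sulfate through the metallothionein promoter; nearly all actives have a fitted effect of over 50% in size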
KinaseGlo FLuc: Kinase-Glo luciferase inhibition (counter-screen). Q27757. Kinase-Glo luciferase, ATP luminescence, 8 min. Potency, µM (top dose mostly 38.3 µM), hits mostly inhibitors. 0.28% of 200,000 active. AID 1379; note: nearly all actives have a fitted effect of over 60% in size
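Substrate mix (final 50 mM imidazole pH 7.2, 50 mM KCl, 7 mM MgCl2, 10 uM ATP, 0.01% Tween 20, 0.05% BSA) plus pin-tool compound, then Kinase-Glo detection mix; 8 min ambient, luminescence read.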
Of the large screens only hits and unclear results are named; the others gave an inactive call. Shown are actives, neighbours in structure and some others; about 6.2% of the full set was active somewhere. Calls come from the whole dose curve; as a rule, active = well fitted curve in the direction sought with a large enough effect; inconclusive = small, poorly fitted or top-dose-only effect, or another doubt; inactive = no such curve, though single readings can be large; an effect the other way counts as inactive or inconclusive.

Cc1cccc2cc(C#N)c(N3CCC(O)CC3)nc12	none
O=C(CSc1nnc(-c2ccccc2O)o1)N1CCc2ccccc2C1	RORgamma inh 10µM, Gal4-VP16 FLuc inconclusive
O=C(c1ccc(S(=O)(=O)c2ccc(Cl)cc2)cc1)N1CCOCC1	none
CCNc1nc(CSc2ccccc2)nc2sc(C)c(C)c12	RORgamma inh 5.6µM, Gal4-VP16 FLuc 5µM (no result: KinaseGlo FLuc)
CCc1ccccc1NC(=O)C1CCCN1C(=O)NCc1ccccc1 (stereo not given)	none (no result: KinaseGlo FLuc)
CCc1c(C)nc2cc(-c3cc(OC)cc(OC)c3)nn2c1N1CCCC1	RORgamma inh 7.1µM, Gal4-VP16 FLuc 13µM
C[C@H]1COc2c(C3(N)CC3)c(F)cc3c(=O)c(C(=O)O)cn1c23	none (no result: KinaseGlo FLuc)
COc1c(N2C[C@@H]3CCCN[C@H]3C2)c(F)cc2c(=O)c(C(=O)O)cn(C3CC3)c12	none
Cc1cccc(N2CCN(C(=O)CCCCCn3c(=S)[nH]c4ccc(N5CCOCC5)cc4c3=O)CC2)c1C	RORgamma inh 7.1µM, Gal4-VP16 FLuc 11µM (no result: KinaseGlo FLuc)
CC(=O)N1CCN(c2ccc([N+](=O)[O-])c(NCc3cccnc3)c2)CC1	none
CC#C[C@]1(O)CC[C@H]2C3CCC4=CC(=O)CCC4=C3[C@@H](c3ccc(N(C)C)cc3)C[C@@]21C (stereo not given in full)	none (no result: RORgamma inh, Gal4-VP16 FLuc)
N#C/C(=C/c1cccs1)c1nc2ccccc2[nH]1	RORgamma inh inconclusive
COc1ccccc1N1CCN(C(=O)c2cc(C(=O)N3CCN(c4ccccc4OC)CC3)cc([N+](=O)[O-])c2)CC1	none (no result: KinaseGlo FLuc)
c1ccc(C2C3=C(Nc4ncnn42)c2ccccc2CCC3)cc1 (stereo not given)	RORgamma inh 10µM, Gal4-VP16 FLuc inconclusive
O=C(N/N=C/c1cn(-c2cccs2)nc1-c1ccccc1)c1ccccc1O	RORgamma inh 0.0282µM, Gal4-VP16 FLuc inconclusive, KinaseGlo FLuc inconclusive
COC1c2ccccc2C(=O)N1Cc1ccc(F)cc1 (stereo not given)	none (no result: KinaseGlo FLuc)
CCOC(=O)N1CCN(C(=O)c2ccc(Cl)c(S(=O)(=O)N3CCCC3)c2)CC1	none (no result: KinaseGlo FLuc)
C=CCN1C(=O)C2(OCCCO2)c2cc(C)ccc21	none (no result: KinaseGlo FLuc)
CC(C)(Cc1ccc(O)cc1)NC(=O)c1ccccc1	none (no result: KinaseGlo FLuc)
O=C1c2ccccc2C(=O)c2c1cccc2N1CCCC1	RORgamma inh 11µM, Gal4-VP16 FLuc inconclusive
CC(C)=NOCc1cccc(-c2cc(-c3ccccc3)no2)c1	none (no result: KinaseGlo FLuc)
CC1=C(C(=O)OCc2ccccc2)C(/C=C/c2ccccc2)NC(=S)N1 (stereo not given)	RORgamma inh inconclusive, Gal4-VP16 FLuc 5.6µM
COc1ccc(CCNC(=O)CCCc2ccccc2)cc1OC	none (no result: KinaseGlo FLuc)
O=C(OCC(O)COC(=O)c1cccnc1)c1cccnc1	none (no result: KinaseGlo FLuc)
CN(C)c1nc(-c2ccccc2C(F)(F)F)nc2ccccc12	none (no result: KinaseGlo FLuc)
O=C(CCSc1ccc(Br)cc1)c1ccc(O)cc1	none (no result: KinaseGlo FLuc)
CCOC(=O)C1=C(C)NC(=O)NC1c1ccc(-c2ccc(Cl)cc2)o1 (stereo not given)	none
S=C(Nc1ccc(Cl)cc1)Nc1cccc2cnccc12	none
CNC(=S)N1N=C(c2cccs2)CC1c1ccc(OC)cc1 (stereo not given)	RORgamma inh 20µM (no result: KinaseGlo FLuc)
Cc1cc(O)ccc1NC(=S)NC(=O)c1cncc(Br)c1	RORgamma inh 0.794µM, Gal4-VP16 FLuc 0.562µM (no result: KinaseGlo FLuc)
CC(=O)c1c(C(C)=O)c(C)n(Cc2ccccc2)c1C	none
Cc1ccccc1C(=O)NCC(=O)O	none
CN1Cc2c(N3CCOCC3)nc3sc(C#N)c(N)c3c2CC1(C)C	none (no result: KinaseGlo FLuc)
CC1CC=CC2C1C(=O)N(Cc1ccccc1)C2c1ccc(F)c(-c2ccc(N(C)C)cc2)c1 (stereo not given)	none (no result: KinaseGlo FLuc)
Cc1ccc(-c2cc(-c3ccccc3C)[nH]n2)c(O)c1	RORgamma inh 0.79µM, Gal4-VP16 FLuc 1.4µM
O=C(NCCOc1ccc2ccccc2c1)c1cncc(Br)c1	none (no result: KinaseGlo FLuc)
CCCCn1c(-c2cccnc2)n[nH]c1=S	RORgamma inh inconclusive
CCCCc1ccc(NC(=S)NCCO)cc1	RORgamma inh inconclusive
CN(C1CCCCC1)S(=O)(=O)c1ccc(S(=O)(=O)N2CCN(C(=O)c3ccccc3F)CC2)cc1	none
Cc1nnc2n(-c3ccccc3)c(=O)c3c4c(sc3n12)COC(C(C)C)C4 (stereo not given)	none
Cc1ccc(-c2ccnc(=S)[nH]2)cc1	RORgamma inh 2.8µM, Gal4-VP16 FLuc 3.5µM
CC(=O)N1CCN(C(=O)c2ccc3c(c2)OCCO3)CC1	none (no result: KinaseGlo FLuc)
Cc1[nH]n(C(N)=S)c(=O)c1N=Nc1ccccc1C(F)(F)F	RORgamma inh 0.32µM, Gal4-VP16 FLuc 2.5µM (no result: KinaseGlo FLuc)
Cn1c2ccccc2c2cc(C(=O)NNC(=O)CCl)sc21	RORgamma inh 14µM
CCN(CC)CCNC(=O)c1ccc(Cl)c(S(=O)(=O)Nc2ccccc2OC)c1	none
Cc1ccc(C2=NC(=O)/C(=C/c3cc(O)c(O)c(Br)c3)S2)cc1	KinaseGlo FLuc 10µM
COc1ccc(CC(=O)Nc2cc3oc4ccccc4c3cc2OC)cc1	none
NC(=O)CSc1nnc(-c2cc3ccccc3o2)n1Cc1ccccc1	RORgamma inh inconclusive
Nn1c(COc2cccc(Cl)c2)nc2ccccc2c1=O	RORgamma inh inconclusive
O=C(Nc1ccc(F)cc1F)N1CCN(C/C=C/c2ccccc2)CC1	none
Cc1cccc(CN2CC34CCC(CC3S2(=O)=O)O4)c1 (stereo not given)	none (no result: KinaseGlo FLuc)
C=C(C)CNC(=S)N/N=C(\C)c1ccc(Cl)s1	RORgamma inh 0.89µM, Gal4-VP16 FLuc 2.8µM
COC(=O)c1ccc(NC(=S)NC(=O)C2CCC2)cc1	RORgamma inh 11.2µM, Gal4-VP16 FLuc inconclusive (no result: KinaseGlo FLuc)
CCc1nc2ccccc2c(C(=O)Oc2cccc3cccnc23)c1C	none
O=C(Nc1ccccc1)NC1CCS(=O)(=O)C1 (stereo not given)	none
COc1ccc(CN(C)C(=O)CNC(=O)CNC(=O)c2ccc(Cl)cc2Cl)cc1F	none (no result: KinaseGlo FLuc)
S=c1[nH]nc(CCc2ccccc2)n1Cc1ccccc1	RORgamma inh 2.2µM, Gal4-VP16 FLuc 5µM
COc1ccc(NC(=S)NCCCN2CCCC2=O)c(OC)c1	none
Cc1cc(NC(=O)c2ccccc2)ncc1NC(=O)c1cccs1	KinaseGlo FLuc 11µM
CCOc1ccc(OCCCC(=O)Nc2nc3ccccc3[nH]2)cc1	none
OCC1OC(C#Cc2ccccc2)C=CC1O (stereo not given)	none (no result: KinaseGlo FLuc)
Cc1cc(C(F)(F)F)nn1Cc1n[nH]c(=S)n1Cc1ccccc1	RORgamma inh inconclusive, Gal4-VP16 FLuc 6.3µM
O=c1c2cccnc2[nH]c(=S)n1Cc1ccccc1	RORgamma inh 10µM, Gal4-VP16 FLuc 4µM
O=C(Cc1ccc2c(c1)OCCO2)c1c(O)cc(O)cc1O	none
NS(=O)(=O)c1ccc(NC(=O)CCC(=O)O)cc1	none (no result: KinaseGlo FLuc)
CS(=O)(=O)N1CCC(C(=O)Nc2ccccc2)CC1	none
